Source: PubChem BioAssay (EPA / NIEHS)
Calls of active or inactive are those of the source. The calls were made as follows: active = hit-call score of the fitted dose curve at least 0.9, where 1 is the maximum; inactive = score below 0.9.

Test system: not listed separately
Assay: ATG_BRE_CIS: Attagene CIS-FACTORIAL HepG2 Assay for human Bone Morphogenetic Protein (BMP) Response Element (BRE) (AID 2282933)
Settings: HepG2 BMP response element reporter, Attagene transcription factor profiling; actives raise or lower the signal
Outline: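 Fluorescence-labelled reporter cDNA fragments, separated by capillary electrophoresis, gave the signal for this component of a 52-readout multiplex. HepG2 cells were transfected, exposed to chemicals for 24 h, and compared with DMSO using bidirectional fitting.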

Structure (SMILES)	outcome	AC50
C=C(C)C(=O)OCCO	inactive	–
C1=Cc2ccccc2C1	inactive	–
CCOC(=O)CC	inactive	–
CCC(=O)Oc1ccc(/C(CC)=C(\CC)c2ccc(OC(=O)CC)cc2)cc1	inactive	–
CO[Si](CCC1CCC2OC2C1)(OC)OC (stereo not given)	inactive	–
CCCCCC/C=C\CCCCCCCC(=O)O	inactive	–
Cc1cc(=O)n(-c2ccccc2)n1C	inactive	–
FC(F)(F)C(=NOCC1OCCO1)c1ccc(Cl)cc1	–	150 µM (active)
CCOC(=O)N1CCC(=C2c3ccc(Cl)cc3CCc3cccnc32)CC1	inactive	–
COc1cc(C)ccc1C(C)C	inactive	–
CCCCCCCOC(=O)CCC	inactive	–
Cc1ccc(C(C)c2ccc(C)c(C)c2)cc1C	inactive	–
O=C(/C=C/C=C/c1ccc2c(c1)OCO2)N1CCCCC1	–	176 µM (active)
CC(C)=CCC[C@H](C)CCO	inactive	–
O=C1CCCCCCCCCCC(=O)OCCO1	inactive	–
COCC(C)N (stereo not given)	inactive	–
CC(=O)[C@@]1(O)CC[C@H]2[C@@H]3C[C@H](C)C4=CC(=O)C=C[C@]4(C)[C@@]3(F)[C@@H](O)C[C@@]21C	inactive	–
CC(C)CC(O)Cc1ccccc1 (stereo not given)	inactive	–
CCCCOCCOC(=O)COc1nc(Cl)c(Cl)cc1Cl	inactive	–
COC(=O)/C=C\C(=O)O	inactive	–

Structure (SMILES)	outcome	AC50
C=C[Si](OC(C)=O)(OC(C)=O)OC(C)=O	inactive	–
Cc1c(C)c([N+](=O)[O-])c(C(C)(C)C)c([N+](=O)[O-])c1C	inactive	–
O=[N+]([O-])C1(Br)COCOC1	–	33.4 µM (active)
CC(C)=CC1CC(C)CCO1 (stereo not given)	inactive	–
Nc1ccc(-c2ccc(F)cc2)cc1	inactive	–
FC(F)=C(F)OC(F)(F)C(F)(F)C(F)(F)F	inactive	–
CCCOC(=O)CCCCC(=O)OCCC	inactive	–
OCCN(CCO)c1ccccc1	inactive	–
O=C(O)c1cc(Cl)cc([N+](=O)[O-])c1Cl	inactive	–
CCCCC(CC)COC(=O)c1ccccc1O (stereo not given)	inactive	–
CCc1nccnc1C	inactive	–
CC(=O)Nc1ccc2c(c1)Cc1cc(NC(C)=O)ccc1-2	inactive	–
OCCCS	inactive	–
Cc1cccc(OCCOc2cccc(C)c2)c1	inactive	–
Cc1ccc([N+](=O)[O-])cc1S(=O)(=O)O	inactive	–
COC(=O)c1cc(Cl)ccc1[N+](=O)[O-]	inactive	–
Cc1oncc1C(=O)Nc1ccc(C(F)(F)F)cc1	–	127 µM (active)
CC(C)c1ccc2cc(C(C)C)ccc2c1	inactive	–
C=CC(=O)OCCOC(=O)C=C	inactive	–
CCCCCCCCCCCCCOP(=O)(O)O	inactive	–

Biological target: Retinoic acid receptor alpha (Homo sapiens) (UniProt P10276)
Sequence (P10276 whole entry, looked up): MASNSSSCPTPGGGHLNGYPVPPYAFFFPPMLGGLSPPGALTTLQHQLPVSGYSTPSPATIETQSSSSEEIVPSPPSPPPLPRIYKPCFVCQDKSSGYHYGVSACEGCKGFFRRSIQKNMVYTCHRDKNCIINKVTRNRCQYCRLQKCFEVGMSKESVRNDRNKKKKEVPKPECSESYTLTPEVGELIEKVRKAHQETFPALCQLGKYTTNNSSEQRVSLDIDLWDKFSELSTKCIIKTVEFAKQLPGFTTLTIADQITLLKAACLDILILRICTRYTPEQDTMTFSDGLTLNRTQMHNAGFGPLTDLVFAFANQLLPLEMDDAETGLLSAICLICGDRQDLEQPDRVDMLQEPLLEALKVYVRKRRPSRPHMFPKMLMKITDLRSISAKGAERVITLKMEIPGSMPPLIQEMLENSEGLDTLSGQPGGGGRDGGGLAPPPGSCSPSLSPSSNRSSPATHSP
Assay: ATG_DR5_RAR_CIS: Attagene CIS-FACTORIAL HepG2 Assay for human Retinoic Acid Receptor Alpha (RARE), DR5 submotif (AID 2282934);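 as to AC50: reporter responds to endogenous RAR alpha beta and gamma in HepG2 not RARA alone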
Settings: HepG2 Attagene cis-factorial RARE DR5 reporter, mRNA; actives raise or lower the signal
Outline: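 Transfected HepG2 reporter cells are exposed to chemicals for 24 h. Then RNA is extracted and the DR5 element reporter transcript is measured by RT-PCR and capillary electrophoresis, with bidirectional curve fitting relative to DMSO.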

Structure (SMILES)	outcome	AC50
C=C(C)C(=O)OCCO	inactive	–
C1=Cc2ccccc2C1	inactive	–
CCOC(=O)CC	inactive	–
CCC(=O)Oc1ccc(/C(CC)=C(\CC)c2ccc(OC(=O)CC)cc2)cc1	inactive	–
CO[Si](CCC1CCC2OC2C1)(OC)OC (stereo not given)	inactive	–
CCCCCC/C=C\CCCCCCCC(=O)O	–	34.2 µM (active)
Cc1cc(=O)n(-c2ccccc2)n1C	inactive	–
FC(F)(F)C(=NOCC1OCCO1)c1ccc(Cl)cc1	inactive	–
CCOC(=O)N1CCC(=C2c3ccc(Cl)cc3CCc3cccnc32)CC1	inactive	–
COc1cc(C)ccc1C(C)C	inactive	–
CCCCCCCOC(=O)CCC	inactive	–
Cc1ccc(C(C)c2ccc(C)c(C)c2)cc1C	inactive	–
O=C(/C=C/C=C/c1ccc2c(c1)OCO2)N1CCCCC1	inactive	–
CC(C)=CCC[C@H](C)CCO	inactive	–
O=C1CCCCCCCCCCC(=O)OCCO1	inactive	–
COCC(C)N (stereo not given)	inactive	–
CC(=O)[C@@]1(O)CC[C@H]2[C@@H]3C[C@H](C)C4=CC(=O)C=C[C@]4(C)[C@@]3(F)[C@@H](O)C[C@@]21C	–	100 µM (active)
CC(C)CC(O)Cc1ccccc1 (stereo not given)	inactive	–
CCCCOCCOC(=O)COc1nc(Cl)c(Cl)cc1Cl	inactive	–
COC(=O)/C=C\C(=O)O	inactive	–

Structure (SMILES)	outcome	AC50
C=C[Si](OC(C)=O)(OC(C)=O)OC(C)=O	inactive	–
Cc1c(C)c([N+](=O)[O-])c(C(C)(C)C)c([N+](=O)[O-])c1C	–	5.92 µM (active)
O=[N+]([O-])C1(Br)COCOC1	inactive	–
CC(C)=CC1CC(C)CCO1 (stereo not given)	inactive	–
Nc1ccc(-c2ccc(F)cc2)cc1	inactive	–
FC(F)=C(F)OC(F)(F)C(F)(F)C(F)(F)F	inactive	–
CCCOC(=O)CCCCC(=O)OCCC	inactive	–
OCCN(CCO)c1ccccc1	inactive	–
O=C(O)c1cc(Cl)cc([N+](=O)[O-])c1Cl	inactive	–
CCCCC(CC)COC(=O)c1ccccc1O (stereo not given)	inactive	–
CCc1nccnc1C	inactive	–
CC(=O)Nc1ccc2c(c1)Cc1cc(NC(C)=O)ccc1-2	inactive	–
OCCCS	inactive	–
Cc1cccc(OCCOc2cccc(C)c2)c1	inactive	–
Cc1ccc([N+](=O)[O-])cc1S(=O)(=O)O	inactive	–
COC(=O)c1cc(Cl)ccc1[N+](=O)[O-]	inactive	–
Cc1oncc1C(=O)Nc1ccc(C(F)(F)F)cc1	inactive	–
CC(C)c1ccc2cc(C(C)C)ccc2c1	–	67 µM (active)
C=CC(=O)OCCOC(=O)C=C	inactive	–
CCCCCCCCCCCCCOP(=O)(O)O	inactive	–
